Measured values published in PubChem BioAssay.
A number with no mark means an inactive call. The rule behind the calls is not given here.

target: Pantothenate synthetase (Mycobacterium tuberculosis (strain ATCC 25618 / H37Rv)) (UniProt P9WIL5); test: Recombinant Mtb pantothenate synthetase (PanC) inhibitors, coupled enzyme, confirmatory (AID 375); conditions: coupled enzyme assay; at 10 µM, active compounds read high;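 note: 0% = full reaction with vehicle and 100% = no enzyme background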
Sequence (P9WIL5 whole entry, looked up): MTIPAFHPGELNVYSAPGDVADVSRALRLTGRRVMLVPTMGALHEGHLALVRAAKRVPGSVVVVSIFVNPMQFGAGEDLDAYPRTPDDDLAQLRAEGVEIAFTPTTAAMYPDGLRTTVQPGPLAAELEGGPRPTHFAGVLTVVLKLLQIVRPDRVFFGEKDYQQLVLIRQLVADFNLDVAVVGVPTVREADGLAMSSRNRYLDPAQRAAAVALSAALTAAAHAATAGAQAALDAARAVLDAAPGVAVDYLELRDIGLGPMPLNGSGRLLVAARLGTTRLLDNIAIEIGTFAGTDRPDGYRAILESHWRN

SMILES | inhibition
COc1cccc(-n2c(C)nc3c(cnn3-c3ccc(Cl)cc3)c2=O)c1 | 4%
CC1(C)CC(=O)c2cnc(NCc3ccco3)nc2C1 | 0%
CCCCc1cc(=O)oc2cc(OCC(=O)N(CC)CC)c(Cl)cc12 | 0%
Cc1[nH]c2ccccc2c1Cc1nnc(SCC(=O)NCc2ccco2)o1 | 1%
COc1ccc(CC(=O)Nc2ccc(OC)c(NC(=O)c3ccco3)c2)cc1 | 7%
COc1ccc(C2C(=O)N(C3CCCCC3)CC(=O)N2Cc2ccco2)cc1 (configuration not stated) | 6%
Cc1nc(NS(=O)(=O)c2ccccc2)sc1NC(=O)OC(C)C | 0%
O=C(c1ccc(F)cc1)C1CCN(CCn2c(=O)[nH]c3ccccc3c2=O)CC1 | 0%
c1cn2cc(CSC3CCCCC3)nc2s1 | 2%
COc1ccc(CCn2c(NCCCN3CCOCC3)nc3c2c(=O)[nH]c(=O)n3C)cc1 | 0%
O=C(Nc1cccc(C(F)(F)F)c1)c1ccco1 | 0%
CCn1c(NCc2ccc(N(C)C)cc2)nc2ccccc21 | 0%
CCOC(=O)N1CCN(S(=O)(=O)c2ccc(Br)s2)CC1 | 11%
O=C(NCC1CCCO1)c1ccccc1-c1nc(-c2ccc(Cl)cc2)no1 (configuration not stated) | 1%
O=C(c1ccccc1-c1nc(-c2ccccc2)no1)N1CCCC1 | 0%
Cc1cn([C@H]2C=C[C@@H](CO)O2)c(=O)[nH]c1=O | 0%
O=C(NCC1CCCO1)C1CCCN(Cc2cnn(-c3ccccc3)c2-n2cccc2)C1 (configuration not stated) | 0%
c1ccc(Cc2ccc(OCCn3cncn3)cc2)cc1 | 0%
C[C@]12CC[C@H]3[C@@H](CCC4=CC(=O)CC[C@@]43C)[C@@H]1CC[C@@H]2C(=O)CO | 0%
CCS(=O)(=O)N1CCC(C(=O)NC2CCCCC2)CC1 | 0%
CC(C)(NC(=O)N1CCCC1)c1cccc(C(C)(C)NC(=O)N2CCCC2)c1 | 0%
Cc1ccc(N2C(N)=NC(N)=NC23CCCC3)c(C)c1 | 3%
